# Hits are enriched below; roughly 2.2% of the tested compounds scored in any of these assays.
# SUMO Mot1 rescue: SUMOylation pathway inhibition by Mot1-301 growth rescue; S. cerevisiae Mot1-301 growth rescue, ATP luminescence, 38.5C; percent above DMSO median, 100 means doubled; growth rescue, % at 18.8 µM; actives 1% (n = 320,000);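 active means every valid replicate shows activation above 250% relative to neutral control wells; inactive means the rest, any valid replicate at or below 250%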;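 further: OY570 slx delta 5 strain wells were the positive control but not used for scaling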
# SKN-1 block: blocks SKN-1 activity in C. elegans; C. elegans VP596 Pgst-4::GFP/RFP ratio, acrylamide-induced, 24 h; actives 0.49% (n = 360,000); inhibition, % at 21.8 µM;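 active means interference check ratio from 0.5 to 1.5 plus GFP to RFP signal ratio inhibition reaching or exceeding a fixed threshold, cut at about 30% in these data, passing the limit was not always enough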
# Efflux pump inh: blocks antifungal efflux pumps in multiplex yeast assay. actives 0.44% (n = 330,000). inhibition, % at 10 µM. AID 485275. S. cerevisiae Candida pump triplex, Nile Red efflux;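 active means plate passing quality check with inhibition over a set limit, or well fluorescence over plate mean plus 4 SD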;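 further: Nile Red retained in pooled yeast measured as flow cytometry median fluorescence; 0% = buffer negative control and 100% = Enniatin B positive control; higher means more Nile Red kept so more efflux inhibition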
# HGIII-sPLA2 inh: Inhibits HGIII-sPLA2 liposome hydrolysis, primary screen. inhibition, % at 12.2 µM. Q9NZ20. AID 743126. actives 0.56% (n = 370,000). QFRET BODIPY PC-A2 liposome hydrolysis, fluorescence;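 active means inhibition above mean plus 3 SD of compounds lying within the high and low control bounds, cut at about 19% in these data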;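 further: 0% = median of test compound wells and 100% = no enzyme DMSO wells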
# Target sequence (Q9NZ20 whole entry, looked up): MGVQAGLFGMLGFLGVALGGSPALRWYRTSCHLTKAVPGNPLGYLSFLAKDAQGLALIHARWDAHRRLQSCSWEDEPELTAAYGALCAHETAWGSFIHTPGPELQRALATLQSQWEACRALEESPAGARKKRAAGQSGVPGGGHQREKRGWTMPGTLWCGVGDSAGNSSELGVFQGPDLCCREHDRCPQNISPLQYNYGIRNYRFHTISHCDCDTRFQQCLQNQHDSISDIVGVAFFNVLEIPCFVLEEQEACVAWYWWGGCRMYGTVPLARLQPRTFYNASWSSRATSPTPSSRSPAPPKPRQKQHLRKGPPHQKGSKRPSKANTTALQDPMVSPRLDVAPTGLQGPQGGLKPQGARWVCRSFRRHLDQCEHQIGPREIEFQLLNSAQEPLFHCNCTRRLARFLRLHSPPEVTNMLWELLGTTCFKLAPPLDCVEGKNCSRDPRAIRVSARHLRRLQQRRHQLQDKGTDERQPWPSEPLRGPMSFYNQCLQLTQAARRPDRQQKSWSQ
# * hit, by the source's call; x = no result shown.
SMILES,SUMO Mot1 rescue,SKN-1 block,Efflux pump inh,HGIII-sPLA2 inh
O=C(CS(=O)(=O)c1ccc(F)cc1)N1CCN(c2ccccc2)CC1,514*,13,0,-10
Cc1onc(-c2ccc(Cl)cc2)c1-c1ccnc(SCC(=O)Nc2ccc(C(C)C)cc2)n1,1,1,0,2
COc1ccc(CN=C2NN=C(c3ccc(Cl)cc3)CS2)cc1,5,15,0,2
CN1/C(=C\C(=O)COC(=O)CNC(=O)c2ccc3ccccc3c2)C(C)(C)c2ccccc21,-10,40*,0,-18
O=C(COc1ccc(S(=O)(=O)N2CCOCC2)cc1Cl)NC1CCCCC1,338*,8,0,-3
CCCCn1c(N)c(N(CCOC)C(=O)CN(C)CC(=O)Nc2ccc(Cl)c(Cl)c2)c(=O)[nH]c1=O,-7,-3,0,12
O=[N+]([O-])c1cccc(/C=C/c2ccccn2)c1,6,36*,0,2
CNc1cncc(-c2cc(OC)c(OC)c(OC)c2)n1,x,6,x,15
O=C(C1COc2ccccc2O1)N1CCN(c2nc3ccccc3s2)CC1 (centres undefined),3,0,0,-10
CCN1Cc2nnn(Cc3ccccc3)c2-c2ccccc2S1(=O)=O,x,x,x,1
O=C(O)C1CCCCC1C(=O)NCCc1c[nH]c2ccccc12 (centres undefined),-1,37*,0,-2
O=C(CN1C(=O)/C(=C\C=C\c2ccccc2)SC1=S)Nc1ccc(F)cc1,184,19,0,-9
CCCOc1ccc(C(=O)NNC(=S)NC(=O)c2ccccc2)cc1,-2,5,0,20*
COc1ccc(NC(=O)C2CCN(S(C)(=O)=O)CC2)cc1Cl,325*,-11,0,6
Cc1[nH]c2ccccc2c1SCc1ccccc1,46,40*,0,-5
Cc1c(C(=O)OCCOc2ccc(Br)cc2)sc(=S)n1C,-11,-5,0,1
N/C(=N\OC(=O)c1ccoc1)c1ccc(Br)cc1,-8,63*,0,-1
CN(C)CCCNC(=O)c1ccc(-c2cc3nc(NCc4cccnc4)n(C)c(=O)c3s2)cc1,x,-6,x,-3
CCC(C)(C)n1nnnc1C(C(C)C)N(CCCO)Cc1cc2cc(C)ccc2[nH]c1=O (centres undefined),29,44*,0,-5
COc1ccc(NC(=O)c2ccc(-n3cnnn3)cc2)c([N+](=O)[O-])c1,8,27,0,0
c1ccc2sc(SCc3ccc(-c4nnco4)cc3)nc2c1,12,54*,0,-11
Cc1ccccc1OCc1nnc(SCC(=O)N2CCc3ccccc32)n1C,-11,-39,0,5
N#CCC[C@H]1CC[C@]2(CCCN(C(=O)c3ccc4ccccc4n3)C2)O1,x,x,x,6
O=[N+]([O-])c1ccccc1SN(Cc1ccccc1)c1ccccn1,376*,9,0,8
O=C(Nc1ccc(OC(F)F)c(Cl)c1)c1ccccn1,-9,59*,0,-2
SMILES,SUMO Mot1 rescue,SKN-1 block,Efflux pump inh,HGIII-sPLA2 inh
COC(=O)c1ccc(C2C(C(C)=O)=C(C)Nc3ncnn32)cc1 (centres undefined),-2,-4,0,11
CN(CC(=O)Nc1ccc(F)cc1)C(=O)COc1ccccc1Cc1ccccc1,-29,-11,0,-28
N#Cc1cccc(CNCC(=O)N2CCC3(CC2)OCCO3)c1,x,x,x,-5
COc1ccc(OCCN(C)C(=O)c2cccc(S(=O)(=O)N(C)c3ccccc3)c2)cc1,25,37*,0,-9
CCCCN1C(=O)/C(=C/C=C2\SCCN2C)SC1=S,x,48*,x,-12
CCN1/C(=C/c2ccc3ccccc3[n+]2CCCS(=O)(=O)[O-])C=Cc2cc(C)ccc21,-11,39*,0,12
Nc1ncc(-c2ccc(-c3ccccc3)cc2F)cc1-c1ccccc1F,x,40*,x,0
COc1ccccc1C1(CC(=O)Nc2nccs2)CCOC(C(C)C)C1 (centres undefined),19,-1,0,-2
COc1cc(CNC(C)c2ccccc2)cc(Br)c1OCc1ccc(F)cc1 (centres undefined),-20,66*,0,-19
O=C(C(=O)c1ccc(O)cc1)c1ccccc1,356*,-6,0,-6
CC(=O)Oc1cc2c(cc1Cl)C1(CC(c3ccccc3Cl)O2)CC(C)(C)NC(=S)N1 (centres undefined),-7,-3,114*,3
CCC(=O)NNc1nc2c(C)cc(C)cc2s1,-6,-3,0,-6
CC(=O)Nc1ccc2c(c1)Cc1c-2cc(Br)c(N)c1Br,x,37*,x,-9
CCNC(=O)C1(C)CCCN1Cc1cccc(C(F)(F)F)c1 (centres undefined),x,13,x,6
Fc1ccc(-n2nnc(-c3ccccc3Cl)n2)cc1,-12,14,0,1
CCCOc1cc(C)c(S(=O)(=O)NCc2cccs2)cc1C,51,44*,0,-34
COC(=O)C1=C(C)N(C)C(=NCc2ccc(C(F)(F)F)cc2)NC1c1ccc(Cl)cc1 (centres undefined),x,x,x,-24
CC[C@@H]1CCC[C@@H](O)[C@@H](C)C(=O)O[C@H](C)[C@@H](C)C/C=C(C)/C(OC)=C\C(=O)N(C)C([C@@H](C)CC)C(=O)N(C)[C@@H](C(C)C)C(=O)N(C)[C@@H](COC)C(=O)N2CCC[C@H]2C(=O)N(C)[C@@H](C(C)C)C(=O)N2CCC[C@H]2C(=O)O1 (some centres undefined),x,44*,x,-15
COc1cc(C(=O)NC2CCCCN(Cc3cccc(C(F)(F)F)c3)C2=O)cc(OC)c1OC (centres undefined),x,x,x,-3
COCCCN1C(=O)[C@H](CC(=O)NCc2cccc(C(F)(F)F)c2)[C@]2(C(=O)OC)CCCCC=C12,x,x,x,-6
O=C(C(=O)N1CCN(C(=O)c2cc(C(F)(F)F)cc(C(F)(F)F)c2)CC1)c1cccc(C(F)(F)F)c1,x,x,x,2
Clc1ccc(-c2nnc(-c3ccccc3Cl)o2)cc1,15,62*,0,-4
CCC(CC)C(=O)Nc1nnc(SCC(=O)NC2CC2)s1,2,-8,0,9
N#C/C(=C\c1cccnc1)c1ccc(Br)cc1,-16,44*,0,2
CCOc1ccc(C(=O)C(CN2CCOCC2)c2ccccc2)cc1 (centres undefined),287*,8,0,-2
CC1=CC(C)(C)N(C(=O)CN2C(=O)CCC2=O)c2ccccc21,-16,4,0,3
COc1ccc(-c2nc(CN3CCN(Cc4cccc(F)c4)CC3)c(C)o2)cc1,-10,-9,0,-9
Cc1ccc(OCc2ccc(C(=O)Nc3nccs3)o2)cc1C,-21,56*,0,-3
CCCCCCNC(=O)c1c(N)[nH]c(C(=O)c2ccccc2)c1-c1ccc(O)cc1,x,x,x,3

# Source: PubChem (several laboratories)
